The record followed here is PubChem BioAssay AID1347073 (National Center for Advancing Translational Sciences (NCATS), 2019).

Screen size: about 45,000 compounds; about 200 (0.44%) were called active. A call without a number means that no potency is given here. Roughly 7% stayed inconclusive and do not appear here. The sample holds actives, similar compounds and a random draw of the others, so the mix is not that of the screen. Calls come from the whole dose curve; as a rule, active = well fitted activation curve with a large enough effect; inconclusive = small, poorly fitted or top-dose-only effect; inactive = no such curve, though single readings can be large or run the other way.
Potency is the fitted concentration of half-maximal effect.

The assay in a line: qHTS of TDP-43 Inhibitors: NCGC Sytravon Library Screen. Note: nearly all actives have a fitted effect of over 55% in size. Conditions: yeast TDP-43 toxicity rescue, BacTiter-Glo growth, 24 h; series mostly up to 46.1 µM. An excerpt: The goal of this project is to identify new chemical probes capable of reversing the toxicity associated with TDP-43 which is associated with frontotemporal lobar degeneration and amyotrophic lateral sclerosis. These compounds will provide a complementary approach to deciphering the tangled mechanisms of toxicity and protection that we have uncovered through genome-wide genetic screens and are beginning to uncover in a large-scale proteomics analysis with mass spectroscopy. To this end, a miniaturized assay was developed to be screened against the Molecular Libraries Small Molecule Repository (MLSMR) to discover TDP-43 inhibitors. Please note that in the set-up this yeast-based assay compounds that inhibit as TDP-43, have a read-out as activators. NIH Chemical Genomics Center [NCGC] NIH Molecular Libraries Probe Centers Network [MLPCN] Assay Submitter (PI): Susan Lindquist, Whitehead Institute/MIT MLPCN Grant: R21 NS060957
Dispense 2.5 microL yeast galactose medium per 1536-well plate, pin compound, dispense 2.5 microL TDP-43 expressing yeast in galactose medium at OD600=0.02 (pregrown in raffinose medium to mid-log phase) per well, incubate for 24 hr at 30 deg C, and cell growth will be measured using 5 microL of Bactiter/Glo reagent to entire plate and read using Luminescence Protocol in ViewLux.
As for `CCNC(=O)C1(C)CCCN(Cc2noc(-c3ccccc3OC)n2)C1` (centres undefined), the Potency result was “inactive”.
As to `CCN(CC(=O)NC(C)C)C(=O)c1cc(S(=O)(=O)N2CCCCC2)ccc1N1CCCCC1`, the Potency entry is “inactive”.
Regarding `Cc1ccc(C(=O)NC2CCN(C(=O)Nc3ccc(F)cc3)CC2)cc1`, the Potency result was “inactive”.
Regarding `Cc1nc(CN2CCN(C(=O)CCc3nnc(Cc4c[nH]c5ccccc45)o3)CC2)cs1`, the Potency entry was “inactive”.
Take `C=CCN1C(=O)C(O)(CC(=O)c2ccccn2)c2ccccc21` (centres undefined): the Potency result was “inactive”.
Turning to `O=C(N/N=C/c1ccc2c(c1)OCO2)C(=O)N1CCCC1`, the Potency entry was “inactive”.
For `Cc1cccc(NC(=O)c2ccc([N+](=O)[O-])o2)c1`, the Potency entry was “inactive”.
With `CCCC(=O)Nc1ccc2c(c1)nc(CCNC(=O)c1ccco1)n2C` the entry was “inactive”; with `O=C(COc1ccc(Br)cc1F)NCC1(N2CCCCC2)CCCCC1`, “inactive”.
With `CCNc1nc(NCC)nc(N/N=C/c2ccc(O)c(OC)c2)n1`, the Potency entry is “inactive”.
With `COc1ccc(CN(C)Cc2nc3cc(OC)c(OC)cc3c(=O)[nH]2)c(OC)c1` the entry was “inactive”; with `CCOc1ccccc1/C=N/Nc1nc2ccccc2o1`, “inactive”.
As for `Cc1ccc(/C=N/NC(=O)CN2CCN(Cc3ccccc3)CC2)s1`, the Potency result is “inactive”.
The same measure for `CCOC(=O)/C(=N\Nc1ccccc1Cl)N(C)C1CCS(=O)(=O)C1` (centres undefined): “inactive”; for `O=C(C1CCN(Cc2ccc(Cl)cc2)CC1)N1CCN(Cc2ccc3c(c2)OCO3)CC1`: “inactive”; for `COc1ccc(-c2ccc(C(=O)NC(C)C)c3occc23)c(C)c1`: 15.8 µM (active).
Regarding `CSc1ccc(C(=O)C2CCCN(C(=O)c3ccc(C)nc3)C2)cc1` (centres undefined), the Potency result is “inactive”.
In the case of `OC(c1ccc(F)cc1)c1ncc(-c2cccc(C(F)(F)F)c2)[nH]1` (centres undefined), the Potency entry is “inactive”.
Consider `NS(=O)(=O)c1ccc(CCNc2nc(C(F)(F)F)nc3ccccc23)cc1`, for which the Potency entry is “inactive”.
As for `COc1cccc(CNc2nc(C(F)(F)F)nc3ccccc23)c1`, the Potency is 15.8 µM (active).
With `Cc1ccc(NC(=O)CSc2nnc(CNC(=O)c3ccccc3F)o2)cc1` the entry was “inactive”; with `O=C(C(Cl)Cl)N1CCN(c2ccccn2)CC1`, “inactive”.
The same measure for `CC(NC(=O)COC(=O)c1cc(=O)[nH]c2ccccc12)c1ccccc1` (centres undefined): “inactive”.
Regarding `COCCNC(=O)CSc1nc2sccc2c(=O)n1-c1ccccc1`, the Potency result is “inactive”.
Consider `O=C(NNS(=O)(=O)c1ccc(F)cc1)C1CCCCC1`, for which the Potency entry is “inactive”.
The same measure for `Cc1noc(/C=C/c2ccco2)c1S(=O)(=O)N1CCC(C(=O)Nc2ccc(Cl)cn2)CC1`: “inactive”; for `O=C(O)c1cccc(S(=O)(=O)Nc2ccc(O)cc2Sc2nc3ccccc3s2)c1`: “inactive”; for `O=C(c1ccc(F)cc1)N1CCC(n2nnc3ccccc32)CC1`: “inactive”.
With `COc1ccc2cc(S(=O)(=O)Nc3ccccn3)ccc2c1` the entry was “inactive”; with `COc1ccc(N(C)S(=O)(=O)c2cccc3nsnc23)cc1`, “inactive”; with `O=c1c(-c2ccc(Cl)cc2)[n+]([O-])c2ccccc2n1OCc1nc2ccccc2[nH]1`, “inactive”.
For `CC(=O)C1=C(C)NC2=C(C(=O)CC(C)(C)C2)C1C` (centres undefined), the Potency entry was “inactive”.
The same measure for `COc1ccc(-c2nc(N)sc2C2(O)C(=O)Nc3c(Br)cc(F)cc32)cc1OC` (centres undefined): “inactive”; for `Cc1ccc(N2CCN(C(=O)c3cccs3)CC2)c(C)c1`: “inactive”.
The same measure for `O=C(NCCCN1CCOCC1)c1cc(-c2cccc(O)c2)on1`: “inactive”; for `N#Cc1nc(Cc2cccc3ccccc23)oc1NCc1ccc2c(c1)OCO2`: 12.6 µM (active); for `CC1(C(=O)NS(=O)(=O)Cc2cccc(Cl)c2)CCN1C(=O)Cc1ccc(Cl)cc1Cl` (centres undefined): “inactive”.
Turning to `CCOc1cc(NC(=O)CCl)c(OCC)cc1NC(C)=O`, the Potency entry is “inactive”.
As for `O=C(O)c1ccc(/C=N/NC(=O)c2ccc(Br)cc2)cc1`, the Potency result is “inactive”.
`CC(=O)Oc1ccc2c(=O)oc(-c3ccc([N+](=O)[O-])cc3)nc2c1`: the Potency result was “inactive”.
Regarding `Oc1ccccc1C=NC1CCCCC1N=Cc1ccccc1O` (centres undefined), the Potency entry was “inactive”.
As for `O=C(N/N=C/c1ccc([N+](=O)[O-])cc1)C(=O)N1CCCC1`, the Potency entry is “inactive”.
Regarding `CC(C)=CCN1CCN(Cc2ccc(Oc3ncccn3)cc2)CC1CCO` (centres undefined), the Potency result was “inactive”.
For the molecule `CC(C)N(C)C(=O)CCc1nnc(CCc2c[nH]c3ccccc23)o1`, the Potency result is “inactive”.
The same measure for `COc1ccc(C(=O)NC2CCN(C(=O)Nc3ccc(F)cc3)CC2)cc1`: “inactive”; for `CCCSc1ncc(Cl)c(C(=O)Nc2c(C(=O)Nc3ccccc3)oc3ccccc23)n1`: “inactive”.
With `CCOc1ccc(C(C)=O)cc1CSc1nnc(-c2ccncc2)n1CCOC` the entry was “inactive”; with `O=C(c1cnccn1)N1CCN(S(=O)(=O)c2cccc(Cl)c2)CC1`, “inactive”; with `O=c1[nH]oc(O)c1-c1ncc(C(F)(F)F)cc1Cl`, “inactive”.
Consider `COc1ccc(CCNC2=CC(=O)CC(C)(C)C2)cc1`, for which the Potency entry is “inactive”.
Take `CC(=O)Nc1ccc(NC(=S)NC(=O)c2ccc([N+](=O)[O-])c(C)c2)cc1`: the Potency entry is “inactive”.
Take `CCOC(=O)Cc1csc(NC(=O)CSc2ccc(Br)cc2)n1`: the Potency was 12.6 µM (active).
The same measure for `Cc1cc(C)nc(N/N=C/c2c(C)oc3ccccc23)n1`: “inactive”.
The same measure for `CN(C)S(=O)(=O)N1CCN(c2ccc([N+](=O)[O-])cc2)CC1`: “inactive”; for `CC(=O)NC(Cc1ccc(F)c(F)c1)C(=O)NC1CCN(c2nnnn2-c2ccccc2)CC1` (centres undefined): “inactive”.
With `COc1cccc(CC(=O)Nc2nc(-c3ccc(OC)c(OC)c3)cs2)c1` the entry was “inactive”; with `COc1ccc(-c2nn(C)c(=O)c3ccccc23)cc1CNC(=O)C1CCCCC1`, “inactive”; with `CC1(C(=O)NS(=O)(=O)c2ccc(Cl)cc2)CCN1C(=O)CC1CCCC1` (centres undefined), “inactive”.
In the case of `Cc1ccc([N+](=O)[O-])cc1S(=O)(=O)N1CCCN(C)CC1`, the Potency result was “inactive”.
With `CCn1cc(C(=O)NCC(=O)NC(C)(C)CO)c(=O)c2cc3c(cc21)OCO3` the entry was “inactive”; with `CCCn1c(=N)n(CC(O)COc2ccccc2OC)c2ccccc21` (centres undefined), “inactive”; with `Cc1cccc(C(=O)N2CCN(S(=O)(=O)N3CCCCC3)CC2)c1`, “inactive”.
With `Cc1ccc(CN(CC(=O)NCC2CCCO2)S(=O)(=O)c2ccc(C)cc2)cc1` (centres undefined) the entry was “inactive”; with `COC(=O)CCNC(=O)c1ccc2[nH]c(C)c(C)c2c1`, “inactive”; with `CCc1ccc(N2CC(C(=O)Nc3ccc(S(=O)(=O)Nc4nccs4)cc3)CC2=O)cc1` (centres undefined), “inactive”.
As to `Cc1ccc(-c2noc(CNC(=O)c3ccoc3C)n2)cc1`, the Potency result is “inactive”.
The same measure for `CCCCNC(=O)N(O)C1N(/N=C/c2ccccc2O)C(=S)SC1(C)C` (centres undefined): “inactive”.
With `CCOc1ccc(NC(=O)CCC(=O)NNC(=O)NC2CCCCC2)cc1` the entry was “inactive”; with `COC(=O)c1ccc(CN2CCC(CO)(Cc3ccc(OC)cc3)CC2)cc1`, “inactive”.
For `O=C(NC1CCCC1)C(c1c(F)cccc1Cl)N(C(=O)c1csnn1)C1CC1` (centres undefined), the Potency entry was “inactive”.
As to `CC1CCN(c2ccc(C(=O)Nc3nnc(C4CC4)s3)cc2[N+](=O)[O-])CC1`, the Potency entry was “inactive”.
On to `COCCNC(=O)CN(Cc1ccco1)C(=O)CCC(=O)Nc1nccs1`, for which the Potency result was “inactive”.
With `Cc1cc(=O)[nH]c(SCC(=O)Nc2ccc(Br)cc2)n1` the entry was “inactive”; with `COc1cc(C(=O)OCc2cc(=O)n3ccsc3n2)ccc1OC(C)C`, “inactive”.
With `Cc1ccc(OCC(=O)NCCCNC(=O)c2ccco2)cc1C` the entry was “inactive”; with `COCCCNc1ccn2nc(-c3ccc(CC(C)C)cc3)cc2n1`, “inactive”.
With `Cc1cc(C)cc(N(CC(=O)NC2CCCC2)C(=O)CCC(=O)Nc2nccs2)c1` the entry was “inactive”; with `Cc1nc2c(OCc3ccc(Cl)cc3Cl)cccn2c1N(C)CC1CC1`, “inactive”; with `COc1ccc(NC(=O)C2COc3ccccc3O2)cc1` (centres undefined), “inactive”.
Take `COc1ccc(NC(=O)C2Cc3c(-c4ccc(Cl)cc4)ccnc3O2)cc1` (centres undefined): the Potency was 20 µM (active).
With `COc1ccccc1N(CC(=O)Nc1ccc(C)cc1Cl)S(=O)(=O)c1cccs1` the entry was “inactive”; with `CN(c1ccccc1)S(=O)(=O)c1cccc(NC(=O)Cc2c(F)cccc2Cl)c1`, “inactive”.
For `CC(OC(=O)c1ccc(Cl)cc1O)C(=O)NCCC1=CCCCC1` (centres undefined), the Potency result is “inactive”.
The same measure for `Cc1cc(C)cc(N(CC(=O)NCCSCc2ccco2)S(C)(=O)=O)c1`: “inactive”.
With `CC(C(=O)O)n1cnc2sc3c(c2c1=O)CCCC3` (centres undefined) the entry was “inactive”.
The same measure for `O=C(c1cccc(S(=O)(=O)N2CCCC2)c1)N(Cc1ccco1)C1CCS(=O)(=O)C1` (centres undefined): “inactive”; for `O=C(CN1CCC(O)(c2cccc(C(F)(F)F)c2)CC1)NCCc1ccccc1`: “inactive”.
Consider `COCCNC(=O)C1(C)CCCN(Cc2cccc(F)c2)C1` (centres undefined), for which the Potency result was “inactive”.
`S=C(Nc1ccc(Br)cc1Cl)NC1CCN(Cc2ccccc2)CC1`: the Potency result is “inactive”.
For the molecule `Cc1ccc(N2C(=O)CN=C2Nc2nc(C)cc(C)n2)cc1`, the Potency result was “inactive”.
With `O=C(O)c1ccccc1CSc1nc2ccccc2s1` the figure was 11.2 µM (active); with `CCN(CC(=O)NCc1ccco1)S(=O)(=O)c1ccc(F)cc1`, “inactive”.
As to `COC(=O)c1c(NC(=O)CN2C(=O)NC(CCc3ccccc3)C2=O)sc2c1CCCCC2` (centres undefined), the Potency entry is “inactive”.
On to `Cc1ccc(C(=O)NNC(=O)CSc2nnc3ccccn23)cc1`, for which the Potency result was “inactive”.
With `Cc1ccc(C)c(S(=O)(=O)N2CCN(CC(=O)Nc3ccc([N+](=O)[O-])cc3)CC2)c1` the entry was “inactive”.
The same measure for `CNCC(O)CN1CCN(c2ccccc2OC)CC1` (centres undefined): “inactive”; for `CC1(C(=O)Nc2cccc3cccnc23)CCN1C(=O)CCC1CCCC1` (centres undefined): “inactive”.
Take `OC[C@@H]1CN(Cc2ccc3c(c2)OCO3)C[C@H](n2cnc3c(NCc4ccco4)ncnc32)O1`: the Potency entry was “inactive”.
The same measure for `CN(CCc1ccccn1)C(=O)CCC1CCCN(Cc2ccccc2OC(F)F)C1` (centres undefined): “inactive”.
The same measure for `COc1ccc(NC(=O)NC(C)c2c(-n3cccc3)sc(C)c2C)cc1OC` (centres undefined): “inactive”; for `Cc1nc(C(F)(F)F)ccc1C(=O)N1CCC1(C)C(=O)NS(=O)(=O)c1ccccc1` (centres undefined): “inactive”; for `O=C(CCc1c[nH]c2ccccc12)NCCOc1ccccc1`: “inactive”.
Consider `CC(CC(=O)N1CCN(S(=O)(=O)c2ccccc2)CC1)n1cncn1` (centres undefined), for which the Potency entry was “inactive”.
Regarding `CN(C)S(=O)(=O)Oc1ccccc1C(=O)Nc1ccccc1Cl`, the Potency entry was “inactive”.
